High-throughput results as filed in PubChem BioAssay.
This is a sample that favours compounds with a hit; in the whole collection about 6.5% have one here.
Vaccinia Venus: qHTS for Stage-Specific Inhibitors of Vaccinia Orthopoxvirus: Venus Reporter Primary qHTS | Vaccinia virus Venus reporter expression, fluorescence | Potency, µM (top dose mostly 36.5 µM), for inactives: top-dose activity change, negative = inhibition, usual class: inhibitors | 0.46% of 330,000 active | AID 720580, 2013; calls by dose curve; tested in A549 cells; also: potency is read from the fitted curve at half-maximal effect; nearly all actives have a fitted effect of over 30% in size
LASV entry inh: qHTS for Inhibitors of binding or entry into cells for Lassa Virus; Lassa virus pseudotype entry inhibition, cell reporter; Potency, µM (series often up to 37.9 µM), inactives show top-dose activity change, negative = inhibition, actives largely listed as inhibitors; 1.2% of 300,000 active; calls by dose curve; tested in HEK293 cells; also: potency is read from the fitted curve at half-maximal effect; nearly all actives have a fitted effect of over 50% in size
MARV entry inh: qHTS for inhibitors of binding or entry into cells for Marburg Virus; 1.8% of 300,000 active; Marburg virus pseudotyped entry inhibition, cell reporter; Potency, µM (doses to about 37.8 µM), for the others: at the top dose activity change, negative = inhibition, actives largely listed as inhibitors; AID 540276, 2011; calls by dose curve; tested in HEK293 cells; also: potency is read from the fitted curve at half-maximal effect
HCMV antiviral: qHTS Assay for inhibitors of the human cytomegalovirus (HCMV) | HFF cells, HCMV-luciferase reporter, 72 h; stronger effect = lower value | AID 1259415, 2018 | 4.5% of 410,000 active | activity change, negative = inhibition, % at 57.5 µM; in the data active = activity change below about -60%; inconclusive = no clear call, values can overlap the other calls; inactive = above about -39%
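Two-dose cell screen: HFF monolayers treated with compounds and infected with luciferase-expressing HCMV at 1 PFU/cell, 72 h at 37C, then lysed for luciferase measurement.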
FMDV antiviral: High Throughput Screening for Foot and Mouth Disease Virus Antivirals. Potency, µM (top dose mostly 57.9 µM), without a hit: top-dose activity change, negative = inhibition, most hits filed as inhibitors. AID 1159524, 2015. 1.2% of 410,000 active. FMDV antiviral cell-based qHTS; calls by dose curve; tested in HEK293T cells; also: read-out not given here; potency is read from the fitted curve at half-maximal effect; nearly all actives have a fitted effect of over 45% in size
Vaccinia mCherry: qHTS for Stage-Specific Inhibitors of Vaccinia Orthopoxvirus: mCherry Reporter Primary qHTS; Vaccinia virus mCherry reporter infection, fluorescence; Potency, µM (titrated, usually from 36.5 µM), for inactives: top-dose activity change, negative = inhibition, hits mostly inhibitors; 0.63% of 310,000 active; calls by dose curve; tested in A549 cells; also: potency is read from the fitted curve at half-maximal effect; nearly all actives have a fitted effect of over 35% in size
Starred values were filed as active, the others as inactive; i = inactive; ? = inconclusive; / = no result shown; [ ] = remark or other dose. % is scaled to controls: 0 for no effect and ±100 for the full control effect.

SMILES	Vaccinia Venus	LASV entry inh	MARV entry inh	HCMV antiviral	FMDV antiviral	Vaccinia mCherry
COc1ccc(CC(N)c2csc(NC(=O)Nc3ccc(F)cc3)n2)cc1 (stereo not drawn)	-13%	/	/	-10	-33%	-26%
COC(=O)c1ccc(NC(=O)c2c(NCc3ccc(OC)c(OC)c3)sc3c2CCCC3)cc1	-20%	-13%[46.1 µM]	/	-67*	-1%	-7%
Cc1cc(C)c2c(c1)-c1c(ssc1=S)C(C)(C)N2C(=O)CN1C(=O)c2ccccc2C1=O	-10%	-7%	4µM*	10	0%	i
Cc1nsc(Nc2ccc([N+](=O)[O-])cc2)c1C#N	-2%	?	?	-64*	-9%	-13%
CC(C)c1ccc(CN2C(=O)C(n3cccc3)c3ccccc32)cc1 (stereo not drawn)	/	/	/	-5	/	/
Cc1ccccc1CN1CCNC(=O)C1CC(=O)NC1CCCCCCC1 (stereo not drawn)	-19%	16%[46.1 µM]	-10%[46.1 µM]	28	31%	-21%
Nc1ccc(O)cc1C(=O)OCC(=O)c1ccc(C2CCCCC2)cc1	-23%	?	?	-95*	?	?
Cc1ccc(C(=O)c2oc3ccccc3c2NC(=O)c2cc(-c3cc(C)ccc3O)n[nH]2)cc1	-14%[7.34 µM]	/	/	-63*	-15%	-11%[7.34 µM]
O=C(COc1ccc([N+](=O)[O-])cc1)N1CCC(c2nc3ccccc3s2)CC1	-26%	0%[46.1 µM]	?	-61*	?	-23%
CC(C)CN(C)c1nc(N)c(C(=O)N=C(N)N)nc1Cl	/	/	7.1µM*	/	/	/
CNC(=S)N/N=C/c1cccc(OCc2ccccc2F)c1	-25%	4µM*	?	6	-9%	-5%
CCN1CCN(c2ncnc3c2cnn3-c2cc(Cl)ccc2C)CC1	5%	-23%[46.1 µM]	/	-16	0%	-14%
CCOC(=O)c1c(-c2cccs2)csc1NC(=O)CN1CC(C)OC(C)C1 (stereo not drawn)	-25%	?	11µM*	-38	?	-20%
Cc1ccc(CNC(=O)CN(c2ccc(Cl)cc2Cl)S(=O)(=O)c2ccccc2)cc1	-16%	-27%[46.1 µM]	?	3	1%	-21%
C(=N\NC1=Nc2cccc3cccc1c23)/c1ccccn1	?	/	/	-80*	9%	?
COc1ccccc1C(=O)NCCC(=O)N1CCN(c2ccccc2Cl)CC1	?	23%	-3%	3	?	-14%
COc1ccc(-c2nn(-c3ccccc3)cc2/C=N/NC(=O)c2cccc(S(=O)(=O)Nc3ccccc3Cl)c2)cc1	-28%	?	?	-101*	15%	-13%
CCn1c(Sc2ccc([N+](=O)[O-])cn2)nnc1-c1ccco1	?	?	?	-86*	?	13µM*
COc1ccc(CC(NC(C)=O)C(=O)NC2CCN(C(=O)C3CCCCC3)CC2)cc1OC (stereo not drawn)	-1%	-5%[46.1 µM]	6%[46.1 µM]	-68*	-9%	-9%
COCCNC(=S)N1CCc2cc(OC)c(OC)cc2C1COc1ccc(C(C)C)cc1 (stereo not drawn)	-24%	?	13µM*	56	-26%	-23%
COC(=O)c1ccc(-c2ccc(OC)c([C@H]3[C@H]4C=CC[C@@H](C)[C@@H]4C(=O)N3Cc3ccccc3)c2)cc1	?	/	/	9	-28%	?
CCc1nnc(NC(=O)CSc2nnc(-c3ccccc3O)n2CC)s1	/	4%	7%	9	-5%	/
Cc1ccc2nc(/C(C#N)=C\c3ccc(N4CCCCC4)c([N+](=O)[O-])c3)[nH]c2c1	-12%	?	?	-62*	/	?
COc1cc(=O)n2c(c1C(=O)N(C)Cc1nonc1C)CCN(Cc1cc(C)c(C)cc1C)CC2	-23%	/	/	/	-14%	-2%
O=c1cc(-c2ccccc2F)oc2ccccc12	/	-6%	17%	53	39%	/
COc1cc2ncnc(NCc3ccc(C)cc3)c2cc1OC	-15%	-6%	?	0	-13%	-12%
Cc1cccc(CNC(=O)c2cnn(-c3nccc(-c4cc(C)sc4C)n3)c2C)n1	-1%	/	/	/	-8%	-4%
